Screens (PubChem)
Dicer inh: blocks human Dicer maturation of pre-miR-21. Q9UPY3. z-score at 25 µM. actives 6% (n = 47,000). cat-ELCCA pre-miR-21 Dicer processing, chemiluminescence; stronger effect = higher value; in the data active means z-score above about 3, passing the limit was not always enough;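 further: plate controls were vehicle for no effect and no enzyme for full effect; higher signal means more uncleaved substrate so more Dicer inhibition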
An asterisk follows results filed as active. The entries come from a sample that favours hits as a whole.

`CSc1nc(N)n2nc(C3CC3)cc2n1` gave Dicer inh -2.18.
CC(=O)NNC(=S)Nc1cccc(F)c1 was read as Dicer inh -1.19.
Cc1ccc(S(=O)(=O)NC(C)(C)CO)cc1-c1nnc2c3ccccc3c(C)nn12 was read as Dicer inh 0.08.
`COC(=O)c1cc(Cl)cc(Cl)c1` gave Dicer inh -0.99.
Cn1c(=O)c2c(nc(Cl)n2CC(O)CO)n(C)c1=O (centres undefined) was read as Dicer inh 0.66.
Screening O=c1c(OS(=O)(=O)Cc2ccccc2)c(-c2ccccc2)oc2ccccc12 returned Dicer inh -0.02.
`O=C1CCCC2=C1C(c1ccc(Cl)cc1)c1c([nH]c(=O)[nH]c1=O)N2` (centres undefined) gave Dicer inh -1.78.
For CN(C)/C=N/c1nc(Sc2ncccc2[N+](=O)[O-])n[nH]1 the results were Dicer inh -0.88.
`CCCOc1cccc(C2c3c(oc4ccccc4c3=O)C(=O)N2c2ccccn2)c1` (centres undefined) gave Dicer inh -5.9.
`Cc1ccc(OCC(=O)NNC(=O)NC(=O)c2ccccc2Cl)c2c1CCC2` gave Dicer inh -0.79.
COc1ccc(S(=O)(=O)N2CCSC2c2ccccc2Cl)cc1 (centres undefined) was read as Dicer inh 3.32*.
`COc1cc(NC(=O)/C=C/C(=O)O)cc(OC)c1OC` gave Dicer inh 1.37.
For CCOc1cc(N2CCOCC2)c(OCC)cc1NS(=O)(=O)C(C)C the results were Dicer inh 1.44.
Screening NC(=O)NC(=S)NC(=O)c1ccccc1Cl returned Dicer inh -2.27.
O=C(NCCNc1ncc(C(F)(F)F)cc1Cl)C(F)(F)Sc1ccccc1 was read as Dicer inh 4.99*.
Nc1cc(C(F)(F)F)ccc1N1CCCCC1 was read as Dicer inh -0.13.
For CCOC(=O)c1cnn(-c2c(Cl)cc(Cl)cc2Cl)c1C the results were Dicer inh -0.52.
For Cn1c(N2CCOCC2)nc2c1c(=O)n(Cc1ccccc1)c(=O)n2C the results were Dicer inh -0.43.
`N/C(Cc1csc2ccccc12)=N\O` gave Dicer inh 0.88.
Screening O=C(Nc1cccnc1Sc1ccc(Cl)cc1)c1ccccc1Cl returned Dicer inh 0.16.
For CCCN1CNc2c(c(=O)n(C)c(=O)n2C)C1 the results were Dicer inh 0.77.
CCOC(=O)c1cnn(-c2nc(-c3cccc(C(F)(F)F)c3)cs2)c1C(F)(F)F was read as Dicer inh -0.73.
Screening O=C1c2oc3ccc(F)cc3c(=O)c2C(c2ccc(O)cc2)N1Cc1ccc2c(c1)OCO2 (centres undefined) returned Dicer inh 2.28.
`O=C(O)CSCC(=O)N1CCN(c2nc(-c3ccccc3)ns2)CC1` gave Dicer inh 1.25.
Cc1cc(C)cc(-c2nc(-c3ccccc3)no2)c1 was read as Dicer inh 4.65*.
Cn1nc(-c2ccccc2)c(C#N)c1S(C)(=O)=O was read as Dicer inh 3.22*.
Screening COc1cccc(-c2ccnc3[nH]n(-c4nc(C)cc(C)n4)c(=O)c23)c1 returned Dicer inh 1.2.
CC1(C)COC(c2ccccc2COC(=O)c2ccc(C(C)(C)C)cc2)=N1 was read as Dicer inh -0.15.
For Cc1ccc(-c2nc3cc(NCc4ccc5c(c4)OCO5)ccc3o2)cc1 the results were Dicer inh 7.99*.
Screening C=CCSc1n[nH]c(=O)n1C1CCCCC1 returned Dicer inh -1.05.
`CCN(CC)c1ncnc2sccc12` gave Dicer inh 0.76.
`CC(C)(C)C1CCc2c(sc(NC(=O)CCC(=O)O)c2C(=O)Nc2ccccc2Cl)C1` (centres undefined) gave Dicer inh -0.75.
Screening O=C(Cc1ccccc1)N(c1ccc2oc(=O)sc2c1)S(=O)(=O)c1ccccc1 returned Dicer inh 5.4*.
`Cc1cc(C)nc(SCC2=NN(c3nc(C)cc(C)n3)C(=O)C2)n1` gave Dicer inh 4.05*.
For CC1=C(C)CC2C(=O)N(c3ccc(Oc4ccc(Cl)cc4)cc3)C(=O)C2C1 (centres undefined) the results were Dicer inh 3.34*.
Screening CC(C)(Oc1ccc(C#N)cc1)C(=O)O returned Dicer inh -1.15.
For Cc1nnc(N2C(=O)C(O)=C(C(=O)c3ccco3)C2c2ccccc2)s1 (centres undefined) the results were Dicer inh 1.17.
CCOC(=O)c1c(N2C(=O)CC3(CCCC3)C2=O)sc(C)c1-c1ccccc1 was read as Dicer inh -0.59.
CCn1c(/C=C/c2c[nH]c3ccccc23)nc2ccccc2c1=O was read as Dicer inh 3.01*.
COc1ccc(/C=C2\Cc3ccccc3C2=O)cc1O was read as Dicer inh 7.99.
S=c1[nH]nc2nc3c4ccccc4c4ccccc4c3nn12 was read as Dicer inh 4.93*.
`CCSc1nc2c(c(=O)n1CC)C1(CCCC1)Cc1ccccc1-2` gave Dicer inh 1.28.
Screening O=C(CSc1nnc(-c2ccccc2)o1)c1ccccc1 returned Dicer inh -1.12.
Screening O=C1C2C3C=CC(C3)C2C(=O)N1c1ccc(Cc2ccc(N3C(=O)C4C5C=CC(C5)C4C3=O)cc2)cc1 (centres undefined) returned Dicer inh 0.54.
Screening O=S(=O)(c1ccc(Cl)cc1)c1ccc(N=Cc2ccccc2O)cc1Cl returned Dicer inh 1.52.
Screening O=C(NNc1nc(-c2cccs2)ns1)c1ccc(Cl)cc1 returned Dicer inh 1.43.
Screening CCC(Sc1nnc2c3ccccc3n(C)c2n1)C(=O)NC(C)c1ccccc1 (centres undefined) returned Dicer inh 1.07.
`C=C(C)CSc1nnc2[nH]c(=O)cc(N)n12` gave Dicer inh 2.88.
For O=c1c(Nc2ccccc2)c(Nc2ccccc2)c1=O the results were Dicer inh 7.33*.
Screening O=C1CC(c2ccccc2Cl)Cc2nc(NCCc3ccccc3)ncc21 (centres undefined) returned Dicer inh -0.73.
`O=C(NC(=O)c1ccccc1Cl)c1ccccc1O` gave Dicer inh 0.32.
`COc1cc(CNCCSc2nnnn2C)ccc1OCc1ccc(F)cc1Cl` gave Dicer inh -0.32.
For CCOC(=O)c1c(NC(=O)CN(CC)C2CCCCC2)sc2c1CCCC2 the results were Dicer inh 2.8.
For O=S(=O)(Nc1ccc(O)c(-c2c(O)ccc3ccccc23)c1)c1ccc(Cl)cc1 the results were Dicer inh 8.46*.
For C=CCN1C(=O)C2(/C(=C(/O)c3ccc(OCC)cc3)C(=O)C(=O)N2CCN(C)C)c2ccccc21 (centres undefined) the results were Dicer inh -0.01.
For Cc1cccc(NC(c2ccc3c(c2)OCO3)c2ccc3cccnc3c2O)n1 (centres undefined) the results were Dicer inh 2.33.
For Cc1cc(Cl)ccc1NC(=S)NCCCNC1CCCCC1 the results were Dicer inh -0.79.
Screening COC(=O)C1=C(N)Oc2cc(N(C)C)ccc2C1c1ccccc1OC (centres undefined) returned Dicer inh 3.17*.
`O=C(c1cnc2cc(-c3ccccc3)nn2c1)c1cc(F)ccc1O` gave Dicer inh -1.14.
For CC(C)S(=O)(=O)c1csc(C(N)=O)c1Cl the results were Dicer inh -1.97.
Screening CCOC(=O)c1cnc2cc(C)ccn2c1=O returned Dicer inh -0.86.
For COc1ccc(C(=O)N2CCc3sccc3C2c2ccc(Cl)cc2)cc1 (centres undefined) the results were Dicer inh -1.69.
For O=C(NNC(=O)c1ccc(Oc2ccc(Cl)cc2)nc1)c1ccc(Cl)cc1 the results were Dicer inh -0.55.
Screening CC(=O)c1c(OCc2ccccc2)ccc(C(C)(C)C)c1O returned Dicer inh -0.43.
Screening O=C(NC(=O)N1CCc2c([nH]c3ccccc23)C1C(F)(F)F)c1ccccc1 (centres undefined) returned Dicer inh 7.52*.
Screening O=C1NCCCC1C(=O)N1CCN(C(=O)c2ccco2)CC1 (centres undefined) returned Dicer inh -1.3.
